Laboratory results as given in PubChem BioAssay AID1159580 (chemical genetic matrix, 2015).
In all, about 5,500 compounds went through this assay and about 2,000 (36%) were called active. About 18% were inconclusive and are not listed. Some of the results follow. Values without a mark were called inactive. Cut-off read from the data, not from the text of the source: active = normalized growth mostly below about 0.91 (no sharp cut-off); inconclusive = no clear call, values can overlap the other calls; inactive = mostly above about 0.92.

Test: chemical genetic growth profiling, strain panel (AID 1159580);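 note: tested at 20 µM; growth read once vehicle control cultures reached saturation at 30 °C; 1 = growth at the plate median or of vehicle wells; lower values mean less growth of the strain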
Settings: growth OD

C#C[C@]1(OC(C)=O)CCC2C3CCC4=CC(=O)CC[C@@H]4C3CC[C@@]21C (stereo partly drawn)
normalized growth (S. cerevisiae deletion strains, locus YKL009W, strain mrt4, hits give low values): 0.968 | normalized growth (S. cerevisiae deletion strains, locus YKL068W, hits give low values): 0.973 | normalized growth (S. cerevisiae deletion strains, locus YKL085W, strain MDH1 (second series), hits give low values): 0.967 | normalized growth (S. cerevisiae deletion strains, locus YKL085W, strain MDH1, hits give low values): 0.967 | normalized growth (S. cerevisiae deletion strains, locus YKL160W, strain elf1, hits give low values): 0.964 | normalized growth (S. cerevisiae deletion strains, locus YKL190W, strain CNB1, hits give low values): 0.977 | normalized growth (S. cerevisiae deletion strains, locus YKR001C, strain vps1, hits give low values): 0.945 | normalized growth (S. cerevisiae deletion strains, locus YKR026C, strain gcn3, hits give low values): 0.984 | normalized growth (S. cerevisiae deletion strains, locus YKR091W, strain srl3, hits give low values): 0.992 | normalized growth (S. cerevisiae deletion strains, locus YLL001W, strain dnm1, hits give low values): 0.988 | normalized growth (S. cerevisiae deletion strains, locus YLL026W, hits give low values): 0.99 | normalized growth (S. cerevisiae deletion strains, locus YLL041C, strain sdh2, hits give low values): 0.976 | normalized growth (S. cerevisiae deletion strains, locus YLR027C, strain aat2, hits give low values): 0.988 | normalized growth (S. cerevisiae deletion strains, locus YLR039C, strain RIC1, hits give low values): 0.892 | normalized growth (S. cerevisiae deletion strains, locus YLR058C, strain SHM2, hits give low values): 0.965 | normalized growth (S. cerevisiae deletion strains, locus YLR102C, strain apc9, hits give low values): 0.975 | normalized growth (S. cerevisiae deletion strains, locus YLR113W, strain HOG1, hits give low values): 0.93 | normalized growth (S. cerevisiae deletion strains, locus YLR221C, strain rsa3, hits give low values): 1.02 | normalized growth (S. cerevisiae deletion strains, locus YLR258W, strain gsy2, hits give low values): 0.965 | normalized growth (S. cerevisiae deletion strains, locus YLR262C, strain YPT6 (second series), hits give low values): 0.991 | normalized growth (S. cerevisiae deletion strains, locus YLR262C, strain YPT6, hits give low values): 0.842 | normalized growth (S. cerevisiae deletion strains, locus YLR268W, strain sec22, hits give low values): 0.926 | normalized growth (S. cerevisiae deletion strains, locus YLR320W, strain mms22, hits give low values): 0.969 | normalized growth (S. cerevisiae deletion strains, locus YLR330W, strain CHS5, hits give low values): 0.978 | normalized growth (S. cerevisiae deletion strains, locus YLR342W, strain FKS1 (second series), hits give low values): 0.956 | normalized growth (S. cerevisiae deletion strains, locus YLR342W, strain FKS1, hits give low values): 0.961 | normalized growth (S. cerevisiae deletion strains, locus YLR357W, strain rsc2, hits give low values): 0.975 | normalized growth (S. cerevisiae deletion strains, locus YLR370C, strain arc18, hits give low values): 0.986 | normalized growth (S. cerevisiae deletion strains, locus YLR371W, strain rom2, hits give low values): 0.983 | normalized growth (S. cerevisiae deletion strains, locus YLR384C, strain iki3, hits give low values): 0.991 | normalized growth (S. cerevisiae deletion strains, locus YLR418C, strain cdc73, hits give low values): 0.803 (active) | normalized growth (S. cerevisiae deletion strains, locus YML016C, strain PPZ1, hits give low values): 0.963 | normalized growth (S. cerevisiae deletion strains, locus YML032C, strain rad52, hits give low values): 0.957 | normalized growth (S. cerevisiae deletion strains, locus YML120C, strain ndi1, hits give low values): 1.02 | normalized growth (S. cerevisiae deletion strains, locus YML124C, strain tub3, hits give low values): 0.962 | normalized growth (S. cerevisiae deletion strains, locus YMR058W, strain fet3, hits give low values): 1 | normalized growth (S. cerevisiae deletion strains, locus YMR078C, strain ctf18, hits give low values): 0.958 | normalized growth (S. cerevisiae deletion strains, locus YMR125W, strain sto1, hits give low values): 0.978 | normalized growth (S. cerevisiae deletion strains, locus YMR129W, hits give low values): 0.973 | normalized growth (S. cerevisiae deletion strains, locus YMR205C, strain PFK2, hits give low values): 0.984 | normalized growth (S. cerevisiae deletion strains, locus YMR223W, strain ubp8, hits give low values): 0.962 | normalized growth (S. cerevisiae deletion strains, locus YMR231W, strain pep5, hits give low values): 1 | normalized growth (S. cerevisiae deletion strains, locus YMR307W, strain GAS1, hits give low values): 1.08 | normalized growth (S. cerevisiae deletion strains, locus YNL067W, strain RPL9B, hits give low values): 0.984 | normalized growth (S. cerevisiae deletion strains, locus YNL071W, strain lat1, hits give low values): 0.986 | normalized growth (S. cerevisiae deletion strains, locus YNL128W, strain TEP1, hits give low values): 0.977 | normalized growth (S. cerevisiae deletion strains, locus YNL153C, strain GIM3, hits give low values): 0.974 | normalized growth (S. cerevisiae deletion strains, locus YNL183C, strain NPR1, hits give low values): 0.927 | normalized growth (S. cerevisiae deletion strains, locus YNL209W, strain ssb2, hits give low values): 0.983 | normalized growth (S. cerevisiae deletion strains, locus YNL233W, strain BNI4, hits give low values): 0.977 | normalized growth (S. cerevisiae deletion strains, locus YNL248C, strain rpa49, hits give low values): 0.963 | normalized growth (S. cerevisiae deletion strains, locus YNL250W, strain rad50, hits give low values): 0.971 | normalized growth (S. cerevisiae deletion strains, locus YNL271C, strain bni1, hits give low values): 0.961 | normalized growth (S. cerevisiae deletion strains, locus YNL298W, strain CLA4, hits give low values): 0.964 | normalized growth (S. cerevisiae deletion strains, locus YNL307C, strain MCK1, hits give low values): 0.889 (active) | normalized growth (S. cerevisiae deletion strains, locus YNL322C, strain KRE1 (second series), hits give low values): 0.949 | normalized growth (S. cerevisiae deletion strains, locus YNR049C, strain mso1, hits give low values): 0.994 | normalized growth (S. cerevisiae deletion strains, locus YNR052C, strain pop2, hits give low values): 0.932 | normalized growth (S. cerevisiae deletion strains, locus YOL006C, strain TOP1, hits give low values): 0.867 | normalized growth (S. cerevisiae deletion strains, locus YOL012C, strain htz1): 1 | normalized growth (S. cerevisiae deletion strains, locus YOL147C, strain pex11, hits give low values): 0.967 | normalized growth (S. cerevisiae deletion strains, locus YOR001W, strain rrp6, hits give low values): 1.02 | normalized growth (S. cerevisiae deletion strains, locus YOR061W, strain CKA2, hits give low values): 0.942 | normalized growth (S. cerevisiae deletion strains, locus YOR069W, strain VPS5, hits give low values): 0.974 | normalized growth (S. cerevisiae deletion strains, locus YOR070C, strain gyp1, hits give low values): 0.994 | normalized growth (S. cerevisiae deletion strains, locus YOR080W, strain dia2, hits give low values): 0.978 | normalized growth (S. cerevisiae deletion strains, locus YOR083W, strain WHI5, hits give low values): 0.937 | normalized growth (S. cerevisiae deletion strains, locus YOR106W, strain vam3, hits give low values): 0.982 | normalized growth (S. cerevisiae deletion strains, locus YOR136W, strain idh2, hits give low values): 0.992 | normalized growth (S. cerevisiae deletion strains, locus YOR144C, strain elg1, hits give low values): 0.97 | normalized growth (S. cerevisiae deletion strains, locus YOR184W, strain ser1, hits give low values): 0.829 (active) | normalized growth (S. cerevisiae deletion strains, locus YOR231W, strain MKK1, hits give low values): 0.956 | normalized growth (S. cerevisiae deletion strains, locus YOR265W, strain rbl2, hits give low values): 0.998 | normalized growth (S. cerevisiae deletion strains, locus YOR270C, strain vph1, hits give low values): 0.996 | normalized growth (S. cerevisiae deletion strains, locus YOR290C, strain snf2, hits give low values): 0.961 | normalized growth (S. cerevisiae deletion strains, locus YOR316C, strain cot1, hits give low values): 0.969 | normalized growth (S. cerevisiae deletion strains, locus YPL051W, strain arl3, hits give low values): 0.98 | normalized growth (S. cerevisiae deletion strains, locus YPL078C, strain atp4, hits give low values): 0.968 | normalized growth (S. cerevisiae deletion strains, locus YPL106C, strain sse1, hits give low values): 0.939 | normalized growth (S. cerevisiae deletion strains, locus YPL240C, strain hsp82, hits give low values): 0.989 | normalized growth (S. cerevisiae deletion strains, locus YPL241C, strain CIN2, hits give low values): 0.975 | normalized growth (S. cerevisiae deletion strains, locus YPL256C, strain CLN2, hits give low values): 0.88 | normalized growth (S. cerevisiae deletion strains, locus YPR119W, strain clb2, hits give low values): 0.972 | normalized growth (S. cerevisiae deletion strains, locus YPR141C, strain kar3, hits give low values): 0.946 | normalized growth (S. cerevisiae deletion strains, locus YPR163C, strain tif3, hits give low values): 0.966 | normalized growth (S. cerevisiae deletion strains, locus YPR167C, strain met16, hits give low values): 0.958 | normalized growth (S. cerevisiae deletion strains, strain wtn01, hits give low values): 0.936 | normalized growth (S. cerevisiae strains, strain wild type, hits give low values): 0.953
